# CRFR2-BP antag – CRF-BP/CRF-R2 complex antagonism. inhibition, % at 11.8 µM. actives 0.59% (n = 350,000). HEK293 CRF-R2/CRF-BP, CRF-induced calcium fluorescence;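 active means inhibition of the ligand-induced calcium signal above about 50% at the single tested concentration, limit read from the data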
# NRP1-CendR mod – alters CendR peptide binding to human NRP-1. FAM-RPARPAR peptide binding to NRP-1, fluorescence polarization. inhibition, % at 25 µM. actives 0.85% (n = 360,000). AID 602438;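 active means inhibition or corrected inhibition above about 18%, plus a signal ratio from 0.5 to 1.5, limit read from the data, passing the limit was not always enough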
# NadD block – blocks S. aureus nicotinate mononucleotide adenylyltransferase | inhibition, % at 20 µM | purified NadD enzyme, colorimetric absorbance read-out | actives 0.78% (n = 360,000) | AID 602399; in the data active means inhibition above about 26%
# Myeloid diff 2 – myeloid differentiation induction | ER-HoxA9 myeloid progenitors, lysozyme-GFP differentiation, flow cytometry | calls only at 10 µM | actives 1% (n = 360,000) | AID 624256;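 active means normalized GFP-positive differentiation at or above the plate's own cutoff, the solvent-only control mean plus 3 SD; inconclusive means no clear call, values can overlap the other calls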;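 further: cells exposed to compound for four days before flow analysis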
# FAS-TE inh – FAS thioesterase (human) inhibition | inhibition, % at 15 µM | recombinant FAS-TE, OMFH fluorogenic substrate, fluorescence endpoint | actives 0.67% (n = 360,000);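 active means compounds whose normalised, plate-corrected inhibition of enzyme fluorescence in the single-dose primary screen is 50% or more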;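 further: 0% = DMSO with enzyme and 100% = substrate without enzyme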
# Target sequence (P49327 whole entry, looked up): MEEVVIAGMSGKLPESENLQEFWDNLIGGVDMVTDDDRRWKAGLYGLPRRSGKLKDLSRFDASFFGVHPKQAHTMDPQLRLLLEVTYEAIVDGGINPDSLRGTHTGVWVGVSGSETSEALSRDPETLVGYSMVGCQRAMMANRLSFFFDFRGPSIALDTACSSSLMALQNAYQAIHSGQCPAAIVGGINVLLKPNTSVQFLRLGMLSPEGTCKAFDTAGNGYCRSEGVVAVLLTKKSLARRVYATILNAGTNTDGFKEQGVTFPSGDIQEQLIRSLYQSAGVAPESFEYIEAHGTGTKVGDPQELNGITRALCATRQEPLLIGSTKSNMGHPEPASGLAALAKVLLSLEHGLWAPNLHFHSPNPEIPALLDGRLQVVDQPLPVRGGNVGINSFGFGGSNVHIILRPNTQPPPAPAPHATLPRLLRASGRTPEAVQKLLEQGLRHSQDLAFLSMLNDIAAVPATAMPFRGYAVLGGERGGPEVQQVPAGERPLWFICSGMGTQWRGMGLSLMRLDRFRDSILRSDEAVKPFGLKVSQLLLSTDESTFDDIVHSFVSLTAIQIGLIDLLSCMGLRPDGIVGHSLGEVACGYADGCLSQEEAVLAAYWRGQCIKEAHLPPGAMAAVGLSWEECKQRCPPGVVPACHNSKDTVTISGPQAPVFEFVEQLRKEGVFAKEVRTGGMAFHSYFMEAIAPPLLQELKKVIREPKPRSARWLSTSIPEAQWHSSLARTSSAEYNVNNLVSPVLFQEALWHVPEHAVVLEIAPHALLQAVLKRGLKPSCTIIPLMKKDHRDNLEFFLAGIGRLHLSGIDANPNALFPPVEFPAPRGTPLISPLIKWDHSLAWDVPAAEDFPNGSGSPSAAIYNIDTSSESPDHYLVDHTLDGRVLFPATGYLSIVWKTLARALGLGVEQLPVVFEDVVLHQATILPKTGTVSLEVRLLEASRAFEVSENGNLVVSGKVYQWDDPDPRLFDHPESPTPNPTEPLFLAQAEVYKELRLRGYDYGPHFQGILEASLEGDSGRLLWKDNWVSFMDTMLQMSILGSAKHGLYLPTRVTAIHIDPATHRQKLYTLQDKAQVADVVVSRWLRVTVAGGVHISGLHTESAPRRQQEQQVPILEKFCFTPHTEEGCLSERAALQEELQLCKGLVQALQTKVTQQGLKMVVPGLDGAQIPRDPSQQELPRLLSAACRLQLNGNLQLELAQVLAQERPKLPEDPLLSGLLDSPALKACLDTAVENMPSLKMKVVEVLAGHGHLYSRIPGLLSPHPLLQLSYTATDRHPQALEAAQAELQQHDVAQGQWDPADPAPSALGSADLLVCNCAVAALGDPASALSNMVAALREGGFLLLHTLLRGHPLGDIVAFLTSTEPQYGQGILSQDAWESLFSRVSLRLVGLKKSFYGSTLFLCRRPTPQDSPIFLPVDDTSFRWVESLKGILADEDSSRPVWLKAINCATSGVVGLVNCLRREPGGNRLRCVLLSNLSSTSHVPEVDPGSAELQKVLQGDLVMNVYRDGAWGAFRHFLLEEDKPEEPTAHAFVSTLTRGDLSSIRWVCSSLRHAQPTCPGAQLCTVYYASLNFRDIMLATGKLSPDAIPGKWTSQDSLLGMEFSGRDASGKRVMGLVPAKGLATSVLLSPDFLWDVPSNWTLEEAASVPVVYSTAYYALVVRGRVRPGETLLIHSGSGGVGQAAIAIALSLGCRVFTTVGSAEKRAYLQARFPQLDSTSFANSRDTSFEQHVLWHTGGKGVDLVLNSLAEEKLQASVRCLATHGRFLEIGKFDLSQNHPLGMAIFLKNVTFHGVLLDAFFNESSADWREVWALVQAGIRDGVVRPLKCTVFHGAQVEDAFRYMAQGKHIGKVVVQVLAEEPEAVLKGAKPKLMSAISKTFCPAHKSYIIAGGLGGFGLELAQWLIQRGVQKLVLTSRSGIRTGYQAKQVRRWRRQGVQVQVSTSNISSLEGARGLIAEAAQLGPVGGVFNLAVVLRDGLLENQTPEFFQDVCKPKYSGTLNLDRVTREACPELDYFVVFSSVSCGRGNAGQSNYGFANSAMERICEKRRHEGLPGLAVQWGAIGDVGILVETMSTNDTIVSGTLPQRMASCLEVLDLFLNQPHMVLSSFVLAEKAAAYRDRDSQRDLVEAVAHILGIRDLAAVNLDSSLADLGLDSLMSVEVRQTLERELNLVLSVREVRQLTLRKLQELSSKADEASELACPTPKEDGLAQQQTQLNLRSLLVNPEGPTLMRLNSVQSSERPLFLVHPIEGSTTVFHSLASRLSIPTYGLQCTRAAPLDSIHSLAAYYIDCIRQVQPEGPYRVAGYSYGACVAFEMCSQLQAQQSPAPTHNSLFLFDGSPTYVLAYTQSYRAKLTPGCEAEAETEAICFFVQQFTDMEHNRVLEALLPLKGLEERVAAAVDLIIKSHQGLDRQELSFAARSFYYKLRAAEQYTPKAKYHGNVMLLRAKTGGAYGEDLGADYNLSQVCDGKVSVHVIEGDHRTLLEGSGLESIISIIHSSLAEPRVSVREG
# Active calls of the source: *; i = inactive; ? = inconclusive; . = no result given; + = active, no number. Hits are enriched below; roughly 3.6% of the tested compounds scored in any of these assays.
SMILES,CRFR2-BP antag,NRP1-CendR mod,NadD block,Myeloid diff 2,FAS-TE inh
CC(C)CC1(C)NC(=O)N(CC(=O)Nc2ccccc2Br)C1=O (stereo not drawn),-10,3,-4,i,-8
CCN(CC)c1ccc(S(=O)(=O)N2CCOCC2)cc1NC(=O)COC(=O)/C=C/c1ccco1,1,-11,16,i,23
Cn1nc(-c2ccc(N3CCOCC3)c(NS(=O)(=O)c3ccc(Cl)cc3)c2)c2ccccc2c1=O,27,26*,5,i,16
Cc1ccc(C)c(C(O)c2ncc(-c3ccccc3Cl)[nH]2)c1 (stereo not drawn),.,-7,-10,i,-5
Cc1ccc(S(=O)(=O)Nc2ccc3c(c2)C(=O)N([C@H](C)CO)C[C@H](C)[C@@H](CN(C)C(=O)Nc2ccc(C(F)(F)F)cc2)O3)cc1,-10,-15,1,+,14
CC(C)(C)NC(=O)C1(C)CCC(=O)N1CCCn1ccnc1 (stereo not drawn),.,-2,-4,i,-11
CC1=C(C(=O)N2CCOCC2)CC(CC(=O)NCc2ccco2)C(=O)N1Cc1ccc(C(C)(C)C)cc1 (stereo not drawn),3,-6,-5,i,0
COc1ccc(NS(=O)(=O)c2cc([N+](=O)[O-])ccc2N/N=C\c2c(C)[nH]c3ccccc23)cc1,-73,-138,27,+,-6
Cc1c(O)ccc(/C=N/Nc2nc(-c3cccnc3)nc3ccccc23)c1O,-9,-5,36*,i,3
Cc1cc(NC(=O)COC(=O)c2ccc([N+](=O)[O-])cc2Cl)no1,-4,2,0,i,3
FCCCOc1ccc(-c2nccc(-c3ccc(F)cc3)n2)cc1,-2,-8,3,i,26
Cc1ccc(CNC(=O)c2ccc(NS(=O)(=O)c3cccs3)cc2)cc1,5,0,-1,i,-2
CCOc1ccc(S(=O)(=O)NCCC(=O)OCC(=O)c2ccc(NC(C)=O)cc2)cc1,-8,6,0,i,1
O=C(N/N=C/c1cc(Br)cc(Br)c1O)c1cccc(N2CCCC2=O)c1,-3,-52,33*,i,20
COc1ccccc1N1CCN(C(=O)C(=O)c2cn(CC(=O)N3CCCC3)c3ccccc23)CC1,62*,-1,1,i,1
COc1ccccc1CNCCS(=O)(=O)NN1CCOCC1,11,-2,2,i,-10
COc1ccc(C(C)C)cc1S(=O)(=O)Nc1cccnc1,-1,-10,-2,i,-1
O=C(NCc1cc(C(F)(F)F)ccc1Cl)c1cccc2c1C(=O)c1ccc(N3CCC(N4CCCCC4)CC3)cc1S2(=O)=O,-22,-156,19,+,-43
Cc1cc(C(=O)COC(=O)Cn2c(C(F)(F)F)nc3ccccc32)c(C)n1Cc1ccco1,22,20*,-7,i,13
O=C(CN1CCN(S(=O)(=O)c2ccc(F)cc2)CC1)Nc1ccc(F)cc1F,3,3,0,+,6
CC(=O)c1ccc(OCC(=O)NC2CCCN(Cc3ccccc3F)C2)cc1 (stereo not drawn),10,13,-5,+,-5
O=C(c1ccc(C(=O)N2CCOCC2)s1)N1CCOCC1,-20,0,-3,i,-5
Cc1ccc(NC(=O)CN2CCN(C(=O)C3CC3)CC2)c(F)c1,-16,-5,3,i,-7
CCOC(=O)c1[nH]c(C)c(C(=O)Nc2cccc(Cl)c2C)c1C,-18,3,-1,+,2
O=C(NCCN1CCN(C(=O)NC2CCCCC2)CC1)NC1CCCCC1,67*,13,5,i,-5
SMILES,CRFR2-BP antag,NRP1-CendR mod,NadD block,Myeloid diff 2,FAS-TE inh
CCc1nc2c(OCc3c(C)noc3C)cccn2c1N(C=O)Cc1ccc(OC)cc1,.,7,7,i,-4
CCCCCCCN1CCC(=O)N([C@H](CO)CC(C)C)CC1,-16,27*,-8,i,-8
CCN(CC)CCNc1nc2nonc2nc1NCCN(CC)CC,1,-8,-6,i,-4
COc1ccc2c(c1)C1C=CCC1C(c1cc3c(cc1Br)OCO3)N2 (stereo not drawn),9,-24,44*,i,18
C[C@@H]1CN([C@@H](C)CO)C(=O)CCCn2nncc2CO[C@H]1CN(C)C(=O)Nc1ccc(-c2cccs2)cc1,7,-9,3,i,-5
CCC1CCCCN1CCCNC(=O)c1cn(C)c2ccc(S(=O)(=O)N(C)C3CCCCC3)cc2c1=O (stereo not drawn),56*,-1,-7,i,-4
COc1ccc(N2CCN(CC(=O)Nc3ccccc3C(=O)NC(C)c3ccccc3)CC2)cc1 (stereo not drawn),-30,7,-3,+,10
O=C(N/N=C/C=C\c1cccc([N+](=O)[O-])c1)c1ccccn1,7,28*,8,i,0
Cn1c(O)c(/C=N/NC(=O)c2cc3ccccc3cc2O)c2ccccc21,-104,-131,31*,i,29
Cc1ccc(NC(=O)c2ccc3c(c2)OCCO3)cc1C,1,1,-1,i,4
CC(=O)c1cnc2nc(SCc3ccc(Cl)cc3)nn2c1C,12,12,-6,i,24
CCOc1ccccc1NC(=O)CSc1nc2ccccc2c(=O)n1CC1CCCO1 (stereo not drawn),16,-1,-7,i,12
COc1cccc(NC(=S)/C(=C(\[O-])c2ccc(C)c([N+](=O)[O-])c2)[n+]2ccccc2)c1,-4,-12,5,+,-8
O=C(CCCNC(=O)/C(=C\c1ccc(F)cc1)NC(=O)c1ccccc1)OCc1ccccc1,8,31*,-5,i,-1
Cc1ccc(CN2CCSc3ccc(C(=O)N4CCN(c5ncccn5)CC4)cc32)cc1,62*,-6,2,i,26
CCc1nc2c(OCc3ccc(F)c(F)c3)cccn2c1N(C)C(=O)c1ccc(OC)cc1,.,8,1,i,15
O=C(CSc1nnnn1-c1ccccc1)NCCCN1CCCC1=O,57*,2,-3,i,-7
Cc1ccc(NS(=O)(=O)Cc2ccccc2)nc1,43,26*,-2,i,-2
CCOC(=O)c1noc(C)c1C(=O)Nc1nccs1,-30,9,3,i,-10
CCOC(=O)CNC(=O)CSc1nnc(CCc2nc3ccccc3[nH]2)n1C,-3,5,-4,i,-7
CC(C)(C)C(=O)/C(=C/c1ccc(Cl)cc1)n1cncn1,55*,1,-4,?,0
O=[N+]([O-])c1cccc(N=Cc2ccccc2)c1,-3,5,-4,i,-3
CN1CC(=O)N(CC(=O)N2CCC(Cc3ccccc3)CC2)C1=O,100*,1,0,i,-3
CC(=O)c1ccc(N2CCN(C(=O)/C=C/c3ccc(S(=O)(=O)N4CCOCC4)cc3)CC2)cc1,6,26*,2,i,4
C/C=C\C=C/C(=O)Nc1cccc(C2=NOC3(C2)C[C@H](C(N)=O)N(C(=O)CC)C3)c1 (stereo partly drawn),-4,5,-8,i,-13
CN1/C(=C\C=C2/SC(=S)NC2=O)C(C)(C)c2ccccc21,-144,132,5,+,-153
O=[N+]([O-])c1cccc2cn[nH]c12,6,0,-1,+,-2
CN1CCC[C@H]1CCNc1ccc2c(=O)c3ccccc3n(C)c2c1,-5,4,28,+,-4
Cc1noc(C)c1NC(=O)Nc1ccc2c(c1)C(=O)N([C@H](C)CO)C[C@H](C)[C@@H](CN(C)S(=O)(=O)c1ccc(F)cc1)O2,70*,-11,6,i,-4

# From PubChem BioAssay
